ID4 SMM: binders of human ID4 protein, primary screen, biochemical, small molecule microarray, single point; DNA-binding protein inhibitor ID-4 (Homo sapiens), P47928; Flag-ID4 binding, fluorescence F/B; calls only; actives 1.2% (n = 31,000); AID 624137, 2012; call rule not given here;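 also: a binder raises fluorescence above local background on the spot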
Target sequence (P47928 whole entry, looked up): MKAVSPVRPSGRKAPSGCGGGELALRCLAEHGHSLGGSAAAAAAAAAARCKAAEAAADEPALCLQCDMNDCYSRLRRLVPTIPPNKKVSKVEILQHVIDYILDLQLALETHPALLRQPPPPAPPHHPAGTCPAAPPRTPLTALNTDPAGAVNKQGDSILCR
* hit, by the source's call; i = inactive; + = active, no number. The full list was thinned out, with hits kept by preference.

SMILES | ID4 SMM
COc1cccc(NC(=O)CC2C(=O)NC3CCCCC3N2C(=O)c2ccccc2)c1 (stereo not drawn) | +
O=C(CC1Nc2cccc3cccc(c23)NC1=O)Nc1ccc([N+](=O)[O-])cc1 (stereo not drawn) | i
CNC[C@H]1Oc2cc(C#Cc3ccccc3)ccc2S(=O)(=O)N([C@H](C)CO)C[C@@H]1C | i
c1ccc2[nH]c(SCCCN3CCCCC3)nc2c1 | +
COc1ccc(NC(=O)CSc2nnc(-c3ccco3)n2-c2ccccc2)cc1 | i
Cn1c(SCC(=O)c2ccc(Br)cc2)nnc1-c1cc2ccccc2o1 | i
Cc1c(C(=O)C2C(=O)C(=O)N(Cc3cccnc3)C2c2cccs2)cnn1-c1ccccc1 (stereo not drawn) | i
CNC[C@H]1Oc2ccc(NC(=O)Nc3ccccc3)cc2CC(=O)N([C@@H](C)CO)C[C@@H]1C | i
COc1cc(OC)c(C2=NOC(C(=O)NCC3CCCO3)C2)cc1Cl (stereo not drawn) | i
C[C@H]1CN([C@@H](C)CO)C(=O)c2cc(C#Cc3ccccn3)cnc2O[C@H]1CN(C)Cc1ccccc1 | i
Cc1cc(C)c(NC(=O)CN(c2cccc(Br)c2)S(C)(=O)=O)c(C)c1 | i
C[C@@H]1CN([C@H](C)CO)C(=O)c2cc(C#Cc3ccccn3)cnc2O[C@@H]1CN(C)Cc1ccccc1 | i
Cn1c(SCC(=O)N2CCN(Cc3ccccc3)CC2)nnc1-c1ccncc1 | +
COc1ccc(C(=O)c2oc3ccccc3c2NC(=O)COc2ccc(F)cc2)cc1 | i
C[C@@H]1CN([C@@H](C)CO)C(=O)c2cc(NS(C)(=O)=O)ccc2O[C@H]1CN(C)C(=O)Nc1ccccc1 | i
COc1ccc2nc(NC3=NC(c4ccccc4)CC(=O)N3)nc(C)c2c1 (stereo not drawn) | +
O=C(CNS(=O)(=O)c1ccccc1)Nc1cc(Cl)cc(Cl)c1 | i
Cc1nc2nc(NCc3cccc([N+](=O)[O-])c3)[nH]n2c(=O)c1Cc1ccccc1 | i
C[C@@H]1CN([C@H](C)CO)C(=O)c2cc(-c3ccc(C(=O)N(C)C)cc3)cnc2O[C@H]1CN(C)C | +
Cc1ccc(OCC(=O)Nc2ccc3oc(-c4ccc(F)cc4Cl)nc3c2)cc1 | i
CC(C)C[C@@H]1NC(=O)[C@H]2C[C@@H](C(=O)NCCCCCNC(=O)CS)[C@@H](c3cccc(OCCO)c3)N2C1=O | i
Cc1ccc(S(=O)(=O)N(CC(N)=O)c2ccc(Br)cc2)cc1 | i
CNC[C@@H]1Oc2ccc(NC(=O)Nc3cccc4ccccc34)cc2CC(=O)N([C@@H](C)CO)C[C@H]1C | +
COCCOC(=O)N1C(=O)[C@@]2(c3ccccc31)[C@H](C(=O)NC[C@H](O)c1ccccc1)[C@H]1C(=O)O[C@H](c3ccccc3)[C@H](c3ccccc3)N1[C@@H]2c1ccc(OCCO)cc1 | i
N#Cc1c(NC(=O)Cn2c(=O)oc3ccccc32)sc2c1CCC2 | i
SMILES | ID4 SMM
CC(C)C#Cc1cnc2c(c1)C(=O)N([C@@H](C)CO)C[C@H](C)[C@@H](CN(C)C(=O)c1cccnc1)O2 | i
O=S(=O)(c1ccc2ccccc2c1)N1CCN(Cc2ccc(OCCO)cc2)CC1 | i
CN(C)CCNC(=O)c1cc(-c2cccnc2)nc2c(Cl)cccc12 | i
COc1ccc(-c2nnc(SCC(=O)Nc3c(F)cc(F)cc3Br)n2C)cc1 | i
O=C(NC1CCN(Cc2ccccc2)CC1)c1ccc(NS(=O)(=O)c2cccs2)cc1 | +
Cc1noc(C)c1NC(=O)N(C)C[C@H]1Oc2ccc(NC(=O)Nc3ccc(F)cc3)cc2CC(=O)N([C@H](C)CO)C[C@H]1C | +
CNC[C@@H]1Oc2ccc(NS(=O)(=O)c3ccccc3)cc2CC(=O)N([C@@H](C)CO)C[C@@H]1C | i
CCCN(C)C[C@@H]1Oc2ncc(-c3cccc(C(=O)N(C)C)c3)cc2C(=O)N([C@@H](C)CO)C[C@H]1C | +
COc1ccc(-n2nc3cc(C)c(NC(=O)COc4ccccc4)cc3n2)cc1 | i
COc1ccc(NC(=O)c2ccc(OC(C)C(=O)Nc3ccccc3C(F)(F)F)cc2)cc1Cl (stereo not drawn) | i
C=CCn1c2ccccc2c2nnc(SCC(=O)c3ccc(C)cc3)nc21 | i
Cc1cccc(NC(=O)CSc2n[nH]c(-c3ccccc3)n2)c1 | i
C[C@@H]1CN([C@@H](C)CO)C(=O)c2cc(-c3ccc(C(=O)N(C)C)cc3)cnc2O[C@@H]1CN(C)C | i
COc1ccc(NC(=O)CSC2CC(=O)N(c3cc(Cl)cc(Cl)c3)C2=O)cc1 (stereo not drawn) | i
O=[N+]([O-])c1ccc(OCc2nc(-c3ccncc3)no2)cc1 | i
O=C(NCc1ccc(F)cc1)[C@H]1C[C@H]2C(=O)NCC(=O)N2[C@H]1c1cccc(OCCO)c1 | i
Cn1c2ccccc2c2nnc(SCCN3CCCCC3)nc21 | +
O=[N+]([O-])c1ccccc1S(=O)(=O)N1CCN(Cc2cccc(OCCO)c2)CC1 | i
C[C@H]1CN([C@@H](C)CO)C(=O)c2cc(-c3ccncc3)cnc2O[C@@H]1CN(C)C | +
N#Cc1c(NC(=O)CCCOc2ccc(Cl)cc2Cl)sc2c1CCCC2 | i
Cc1nnc(SCc2nc(N)nc(Nc3ccc4ccccc4c3)n2)s1 | i
O=C(CSc1nc2ccccc2c(=O)[nH]1)Nc1ccccc1Cl | i
COc1ccc(NC(=O)CN2CCN(C(=O)c3ccco3)CC2)cc1 | i
O=C(NCc1cccnc1)c1cc(-c2ccccc2)on1 | i
COc1cccc(-c2cnc3c(c2)C(=O)N([C@@H](C)CO)C[C@@H](C)[C@@H](CN(C)Cc2cccnc2)O3)c1 | i
SMILES | ID4 SMM
CC(C)(CO)NCC(O)COc1ccccc1Cl (stereo not drawn) | i
CCOC(=O)c1c(NC(=O)C2CC(c3ccccc3Cl)=NO2)sc(C)c1C (stereo not drawn) | i
CNC[C@H]1Oc2cc(Br)ccc2S(=O)(=O)N([C@H](C)CO)C[C@H]1C | +
CNC[C@@H]1Oc2ccc(NC(=O)Nc3c(C)noc3C)cc2CC(=O)N([C@@H](C)CO)C[C@@H]1C | i
Cc1ccc(OCC(=O)NC(=S)Nc2cc(-c3nc4ncccc4o3)ccc2Cl)cc1 | i
CCOC(=O)C(C)Sc1nc2ccc(I)cc2c(=O)n1-c1ccccc1OC (stereo not drawn) | i
COc1ccccc1-n1c(SCC(=O)N(c2ccccc2)c2ccccc2)nc2ccccc2c1=O | i
C[C@@H]1CN([C@@H](C)CO)C(=O)c2cc(-c3cccc(C(=O)N(C)C)c3)cnc2O[C@@H]1CN(C)C | i
CCc1c(C)nc(Nc2nc(C)c3ccc(OC)cc3n2)[nH]c1=O | i
CC(C)(C)c1ccc(OCC(O)Cn2cnc3ccccc32)cc1 (stereo not drawn) | i
COC(=O)c1c2oc(c1C(=O)OC)C(=O)N(C)Cc1cn(nn1)C[C@H](Cc1ccccc1)NC(=O)N[C@H](CO)CC2 | +
CCn1c(SCC(=O)Nc2ccc(Br)c(Cl)c2)nnc1-c1ccccc1F | i
COc1cccc(NC(=O)Cn2cnc3ccccc3c2=O)c1 | i
O=C(CS)NCCCCCCNC(=O)[C@@H]1C[C@@H]2C(=O)NCC(=O)N2[C@@H]1c1ccc(O)cc1 | i
Cc1cc(=O)oc2cc(OC(C)C(=O)NCC3CCCO3)ccc12 (stereo not drawn) | i
CNC[C@@H]1Oc2cc(C#Cc3cccnc3)ccc2S(=O)(=O)N([C@@H](C)CO)C[C@H]1C | +
Nc1cc(N)nc(SCC(=O)Nc2ccc3ccccc3c2)n1 | i
COc1cc(S(=O)(=O)n2cnc3cc(C)c(C)cc32)c(OC)cc1Cl | i
C[C@H]1CN([C@@H](C)CO)C(=O)c2cc(C3=CCCCC3)cnc2O[C@@H]1CN(C)Cc1ccccc1F | i
COc1ccc(C)cc1S(=O)(=O)N(CC(N)=O)c1ccc(Cl)cc1 | i
